Data on 20 compounds can be found in ChEMBL document CHEMBL3988442, “University of Dundee, Small-Polar-MMV Screening Library” (2021).

For this assay, the target named is T1, Aspartate--tRNA(Asp/Asn) ligase (Mycobacterium tuberculosis (strain ATCC 25618 / H37Rv)) (UniProt P9WFW3).
T1 sequence (whole entry): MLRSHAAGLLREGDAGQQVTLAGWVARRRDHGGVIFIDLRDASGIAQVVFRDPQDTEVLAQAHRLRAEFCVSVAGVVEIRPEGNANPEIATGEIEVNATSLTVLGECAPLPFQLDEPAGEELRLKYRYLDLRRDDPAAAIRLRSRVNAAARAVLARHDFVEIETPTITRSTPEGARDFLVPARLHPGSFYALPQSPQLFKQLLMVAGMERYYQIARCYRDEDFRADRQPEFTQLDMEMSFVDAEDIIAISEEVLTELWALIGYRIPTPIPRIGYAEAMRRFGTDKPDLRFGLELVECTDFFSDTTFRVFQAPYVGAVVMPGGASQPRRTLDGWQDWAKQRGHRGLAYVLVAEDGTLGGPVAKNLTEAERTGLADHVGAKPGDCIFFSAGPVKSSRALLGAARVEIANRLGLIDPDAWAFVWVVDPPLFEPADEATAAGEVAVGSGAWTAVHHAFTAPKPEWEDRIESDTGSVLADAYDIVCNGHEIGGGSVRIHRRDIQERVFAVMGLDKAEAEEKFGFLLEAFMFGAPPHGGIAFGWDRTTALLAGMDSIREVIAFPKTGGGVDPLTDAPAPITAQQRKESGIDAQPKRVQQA
Put plainly: Assay for Asp RNA synthetase-1 from Mycobacterium tuberculosis. The format is functional. More on the design: scale not given: in the data most compounds retested in dose-response had high values. Conditions: 30 µM.
On to `Cc1noc(NC(=O)c2ccc(Br)cc2)n1`, for which the Percent Effect is -2.92%.

Regarding `c1cnc(N2CCC3(COCc4cnc(-c5cccnc5)nc43)C2)nc1` (stereo not given), the Percent Effect amounted to 2.15%.

For `CCNc1cc2c(nn1)CCN(C(=O)c1ccc(CNC(C)=O)o1)C2`, the Percent Effect came to 5.42%.

For `CC1CCN(C(=O)CN(Cc2ccco2)C2CC2)CC1`, the Percent Effect came out at 0.548%.

On to `CCn1cc(NC(=O)NCc2ccc(CN3CCOCC3)cc2)cn1`, for which the Percent Effect was 3.24%.

With `COc1cc(CNC(=O)NCc2c(C)cc(C)[nH]c2=O)ccc1C`, the Percent Effect is -3.59%.

Regarding `CCOCC1CN(C(=O)N(C)C)Cc2nn(C)cc21` (stereo not given), the Percent Effect is 7.75%.

For `Cc1cc(CNC(=O)C2CCCCN2C(=O)OC(C)(C)C)no1` (stereo not given), the Percent Effect stood at 0.607%.

In the case of `CCN(CCNC(=O)c1ccccc1Br)C1CC1`, the Percent Effect is -1.24%.

Regarding `Cc1cc(CNC(=O)N2CCN(c3nc(C)c(C)s3)CC2)no1`, the Percent Effect is -1.96%.

On to `O=C(NCc1cccc2cccnc12)N1CCC(n2cncn2)CC1`, for which the Percent Effect was -6.04%.

For `O=C(NCCC1=CCCCC1)NCc1nnc2n1CCC2`, the Percent Effect was found to be 2.5%.

`O=C(Nc1cnccn1)[C@@H]1COC[C@H]2CN(C3CCCC3)C[C@H]21`: the Percent Effect was -5.7%.

Take `O=C(NCc1cccs1)C1CN(C(=O)c2cccs2)CC12CCOCC2` (stereo not given): the Percent Effect is 6.61%.

Regarding `Cc1ncsc1C(=O)N(C)CCc1ccncc1`, the Percent Effect is -1.68%.

For `O=C(c1cc(COc2ccc3c(c2)OCO3)[nH]n1)N1CCCC1`, the Percent Effect was 0.912%.

Turning to `CCN(CC)C(=O)C(c1ccccc1)N1CCn2c(C)nnc2C1` (stereo not given), the Percent Effect was -4.06%.

Take `CC1CCN(S(=O)(=O)c2cccn(CC(=O)NC3CCCC3)c2=O)CC1`: the Percent Effect is -2.16%.

Turning to `c1csc(CN2CCO[C@H]3[C@H](OCCN4CCCC4)CC[C@@H]32)n1`, the Percent Effect amounted to 2.94%.

Regarding `Cc1ccc(NC2CCN(C(=O)Cc3cccc(F)c3)CC2)nn1`, the Percent Effect amounted to 14.3%.
